Screening data as filed in PubChem BioAssay.
The list is not random: actives were taken first. Their share in the collection is about 4.3%.
uPA surface inh: inhibitors of cell surface uPA generation; cell surface uPA generation assay, qHTS; Potency, µM (top dose mostly 38.3 µM), for inactives: at the highest dose activity change, negative = inhibition, actives largely listed as inhibitors; actives 0.31% (n = 330,000); AID 540303; active means well fitted inhibition curve with a large enough effect; inconclusive means small, poorly fitted or top-dose-only effect; inactive means no such curve, though single readings can be large or run the other way; tested in mouse RAW 264.7 cells; further: potency means the concentration at half of the fitted maximal effect; on the % scale 0 is the no-effect control and ±100 the full control effect; nearly all actives have a fitted effect of over 55% in size
SW480 rerep: inducers of DNA re-replication in SW480 colon cancer cells; SW480 DNA re-replication, Hoechst DNA content imaging, 48 h; Potency, µM (series often up to 46.1 µM), without a hit: at the top dose re-replication activation, most hits filed as activators; actives 1.8% (n = 340,000); further: potency means the concentration at half of the fitted maximal effect; % of control where 0% means no effect; nearly all actives have a fitted effect of over 55% in size
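Per well, 250 cells were exposed to pinned compound for 48 hr. Nuclear DNA was visualised with Hoechst (40 min, 37 C) and total object intensity recorded by fluorescence scanning.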
MCF10A rereplic: inducers of DNA re-replication in MCF 10A breast cells; AID 624296; Potency, µM (top dose mostly 46.1 µM), for the others: top-dose activity, positive = re-replication, usual class: activators; MCF 10A DNA re-replication, Hoechst nuclear intensity, 48 h; actives 2.9% (n = 350,000); further: potency means the concentration at half of the fitted maximal effect; % of control where 0% means no effect; nearly all actives have a fitted effect of over 50% in size
Giardia kill: Giardia lamblia killing. AID 540267. activity change, % at 7.66 µM, hits read low. actives 0.15% (n = 340,000). Giardia lamblia trophozoite viability; in the data active means activity change below about -80%; inconclusive means between about -30% and that limit;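 further: parasites exposed to compound for two days anaerobically before the ATP read; on the % scale 0 is the no-effect control and ±100 the full control effect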
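Trophozoite viability was measured as ATP-dependent luminescence, read 15-30 min after reagent addition. Before that, parasites at 100 cells/well were exposed to compounds for 48 h, anaerobically, at 37 deg C.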
* hit, by the source's call; ? = inconclusive; nt = no result given; [ ] = dose if it differs, or a comment. Unless noted, the call rests on the fitted dose curve; in most records, active means well fitted activation curve with a large enough effect; inconclusive means small, poorly fitted or top-dose-only effect; inactive means no such curve, though single readings can be large or run the other way.

SMILES	uPA surface inh	SW480 rerep	MCF10A rereplic	Giardia kill
Nc1nc(-c2ccccc2)c(-c2ccccc2)o1	-1%	-75%	-9%	-20
O=C1/C(=C\c2cc(Br)cc(Br)c2O)SC(=S)N1Cc1ccccc1	8%	8%	9.2µM*	4
O=C(N/N=C/c1ccc([N+](=O)[O-])cc1)c1cc2ccccc2o1	4%	-12%	-3%	-10
Cc1csc(=O)n1CC(=O)OCC(=O)c1c(N)n(CC(C)C)c(=O)n(C)c1=O	-3%	6.5µM*	?	-19
CCC1(c2ccc(F)cc2)NC(=O)N(CC(=O)N2CCN(S(=O)(=O)c3ccc(C)cc3C)CC2)C1=O (stereo unspecified)	?	-4%	11%	5
O=c1[nH]c2ccccc2nc1/C=C/c1ccc(F)cc1	-15%	?	6.5µM*	-25
CCOC(=O)Cc1cnc(NC(=O)CSc2nc(C)cc(C)n2)s1	8%	-4%	4%	-11
CC(=O)c1nn(-c2ccccc2)cc1C(=O)c1cccc(Br)c1	8%	?	1.6µM*	18
O=C(Nc1ccccc1C(=O)N/N=C/c1ccc(O)cc1)c1ccccc1	7.1µM*	-10%	-3%	-17
Cc1ccnc(NC(=O)c2cc3ccccc3o2)c1	2µM*	-1%	0%	?
O=C(CSc1nc2ccccc2c(=O)n1-c1ccccc1)N/N=C/C=C/c1ccccc1[N+](=O)[O-]	24%	14%	4.6µM*	?
CC(/C=N/NC(=O)c1cc(-c2ccc(Cl)cc2)nc2ccccc12)=C\c1ccco1	-8%	5.2µM*	0.65µM*	-3
Cc1cc(C(=O)N/N=C/c2cc(Br)ccc2OC(=O)c2ccccc2)n[nH]1	-10%	?	22%	19
Cc1occc1-c1nnc(SCC(=O)Nc2nc(C(C)(C)C)cs2)o1	-16%	?	15µM*	2
CCn1c(=O)c(CCC(=O)NCC2CCCO2)c(C)c2c(C)nn(-c3ccc(C)cc3)c21 (stereo unspecified)	3%	-12%	-18%	-1
Cc1ccccc1OCCNC(=O)/C=C/c1ccccc1	-2%	-6%	9%	-1
COc1ccc(-n2c(SCC(=O)Nc3cccc(C(=O)O)c3)nnc2-c2ccco2)cc1	-3%	-14%	-7%	1
CCCCn1c(N)c(N(CC(C)C)C(=O)c2cccc(S(=O)(=O)N(CC)c3ccccc3)c2)c(=O)[nH]c1=O	-1%	6%	6%	-7
Cc1cc(C)c(OCC(=O)Nc2nc3ccccc3[nH]2)c(C)c1	3%	-29%	0.82µM*	-4
CC(C)CC(=O)Nc1cc2nn(-c3ccccc3)nc2cc1Cl	-2%	6%	7%	-13
O=C(Nc1ncc([N+](=O)[O-])s1)c1ccccc1Br	?	-9%	0%	-93*
COc1c(O)cc(O)c2c(=O)cc(-c3ccccc3)oc12	4%	-4%	16µM*	15
Cc1ccc(C)c(NC(=O)CSc2ncnc3nc[nH]c23)c1	-5%	-2%	1%	-2
N#C/C(=C\c1c[nH]c2ccccc12)C(N)=O	-9%	-6%	4%	23
C[C@H](CO)N1C[C@H](C)[C@@H](CN(C)Cc2ccc(C(=O)O)cc2)Oc2c(NS(=O)(=O)c3ccc(F)cc3)cccc2C1=O	-4%	-33%[9.22 µM]	-2%	-1
SMILES	uPA surface inh	SW480 rerep	MCF10A rereplic	Giardia kill
COc1ccc(NS(=O)(=O)c2cc(NC(=O)c3ccc(=O)[nH]n3)ccc2C)cc1	?	18µM*	?	12
COc1ccc(NC(=O)C2=C(C)Nc3nc(CCCO)nn3C2c2ccc(OC)c(OC)c2)cc1 (stereo unspecified)	1%	?	-3%	-1
Cc1ccc(-c2nn(CCC(=O)O)cc2/C=C\C(=O)c2ccc(Br)cc2)cc1	6.3µM*	?	30%	-18
O=C(NCC1CCCO1)c1nn2c(C(F)(F)F)cc(-c3cc(Br)cs3)nc2c1Br (stereo unspecified)	1%	5.8µM*	15µM*	-10
OCCC1CN(C2CCN(c3ccccc3F)CC2)CCN1Cc1ccccc1 (stereo unspecified)	11%	-6%	6%	?
COc1ccc(C2CC(=O)c3cnc(NC(=O)c4ccccc4)nc3C2)c(OC)c1 (stereo unspecified)	-12%	?	21µM*	13
O=C(CCNC(=O)c1ccco1)Nc1ccc(Cl)c(C(F)(F)F)c1	-4%	-7%	5%	1
COc1ccc([C@H]2CC(=O)C=C(c3ccc(CNC(=O)OC(C)(C)C)cc3)C2)cc1	?	8%	?	-9
COc1ccccc1/C=N/NC(=O)CSc1ccc2ccccc2n1	-8%	?	16µM*	-18
COc1ccc(S(=O)(=O)Nc2cccc3cccnc23)c([N+](=O)[O-])c1	nt	nt	nt	-6
CCN(CC)CCNC(=O)C(=O)Nc1ccc2c(c1)N(S(=O)(=O)c1cccs1)CCC2	6%	5.2µM*	?	23
CC(C)Cc1ccc(CC(=O)O)cc1	nt	0%	-1%	nt
CCC1=Nc2cc(C(=O)NCC3CCCO3)ccc2Sc2ccc(Cl)cc21 (stereo unspecified)	?	?	12µM*	7
CCOc1ccc(C(O)(c2ccccc2)C(CN2CCCC2)c2ccccc2)cc1 (stereo unspecified)	-8%	21µM*	122%	8
CC(C)N(C1=N/C(=C\c2ccco2)C(=O)N1c1ccccc1)C(C)C	-4%	?	7.3µM*	11
CC(=O)Oc1ccccc1C(=O)C=Cc1cccc([N+](=O)[O-])c1	-19%	?	5.8µM*	-12
Cc1cccc(C)c1NC(=O)NCc1ccco1	?	-4%	7%	-14
C[C@H](CO)N1C[C@H](C)[C@@H](CN(C)S(C)(=O)=O)Oc2c(NC(=O)Cc3ccccc3)cccc2C1=O	3%	0.12µM*	-4%	-6
O=C(CSc1nnc(Nc2ccccc2F)s1)NC1CC1	-7%	-10%	-3%	10
COc1cc(C(=O)N/N=C/c2ccsc2C)cc(OC)c1OC	-9%	0.65µM*	?	9
CN(C)CCN1CC(O)=C(c2nc3ccccc3s2)C1=N	4%	3%	18µM*	-5
COc1ccc(C2(C)NC(=O)N(CC(=O)Nc3ccc(-c4nc5ccc(C)cc5s4)cc3)C2=O)cc1 (stereo unspecified)	-3%	?	18µM*	12
c1ccc(-c2cnc(-c3ccccn3)nn2)cc1	6.3µM*	-8%	11%	?
Cc1cccc(N(Cc2ccccc2)C(=O)CCl)c1	-21%	21%	?	-13
COc1cc(CC(=O)OCC(=O)Nc2ccc(N(C)C)cc2)cc(OC)c1OC	-2%	-3%	-6%	1
COc1ccc(NC(=O)C2CC(c3ccc(OC)c(OC)c3)=NO2)cc1OC (stereo unspecified)	nt	-2%	13%	-10
O=S(=O)(c1cccs1)N1CN(C2CCCCC2)c2nc3ccccc3nc21	-1%	?	-2%	-13
C=CCNC(=S)N/N=C(\C)c1ccc(-n2ccnc2)cc1	-9%	?	?	-12
Cc1nc(N2CCN(C)CC2)c2nnn(Cc3ccccc3)c2n1	nt	nt	nt	7
